Results: PubChem BioAssay (Tox21)
A number with no mark means an inactive call. Records with an inconclusive call do not appear. Entries that show only a call come without a potency. Active and inactive are the calls of the source. Unless noted, the call rests on the fitted dose curve; in most records, active means well fitted curve in the direction sought with a large enough effect in the repeat runs; inconclusive means weak or mixed curves; inactive means no such curve, though single readings can be large; an effect the other way counts as inactive or inconclusive.

Legend:
[1] = qHTS assay to identify small molecule antagonists of the estrogen related receptor (ERR) signaling pathway from Tox21 library - cell viability counter screen (AID 1224834); further: nearly all actives have a fitted effect of over 30% in size
Procedure, shortened: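 Seeded ERR cells were rested 6 h at 37 C/5% CO2 before compounds, positive and negative controls or DMSO were added. Incubation continued for 17.5 h, and viability was then quantified by CellTiter-Fluor fluorescence.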

[2] = target: Luciferin 4-monooxygenase (Photinus pyralis) (UniProt P08659); assay: qHTS assay to identify small molecule inhibitors of firefly luciferase (AID 1224835); further: nearly all actives have a fitted effect of over 25% in size; further: potency means the concentration at half of the fitted maximal effect
Sequence of Luciferin 4-monooxygenase (Photinus pyralis) (P08659 whole entry, looked up): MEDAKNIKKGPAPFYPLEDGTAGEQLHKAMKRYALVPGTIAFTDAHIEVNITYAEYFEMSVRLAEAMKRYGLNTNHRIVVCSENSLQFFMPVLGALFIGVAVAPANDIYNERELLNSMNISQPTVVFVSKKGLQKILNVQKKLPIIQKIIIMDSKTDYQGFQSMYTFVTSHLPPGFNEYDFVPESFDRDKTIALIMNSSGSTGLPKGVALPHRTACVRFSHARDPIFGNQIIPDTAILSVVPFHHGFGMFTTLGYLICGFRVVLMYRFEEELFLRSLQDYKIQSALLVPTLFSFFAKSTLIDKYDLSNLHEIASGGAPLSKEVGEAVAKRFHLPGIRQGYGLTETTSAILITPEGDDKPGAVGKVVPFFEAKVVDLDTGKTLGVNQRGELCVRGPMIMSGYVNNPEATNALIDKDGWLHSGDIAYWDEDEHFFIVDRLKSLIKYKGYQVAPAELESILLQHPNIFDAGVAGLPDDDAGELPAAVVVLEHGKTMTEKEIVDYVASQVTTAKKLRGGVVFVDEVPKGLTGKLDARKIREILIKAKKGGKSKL
Procedure, shortened: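 Inhibition of purified Photinus luciferase is measured by luminescence. Substrate levels (D-luciferin, ATP) sit at their KM values. Each compound is tested in a concentration series.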

[3] = qHTS assay to identify small molecule agonists of the constitutive androstane receptor (CAR) signaling pathway - cell viability counter screen (AID 1224836); further: nearly all actives have a fitted effect of over 45% in size
Procedure, shortened: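 Fluorescence from CellTiter-Fluor indicates live cells after 23 h exposure. The human hepatoma line expresses hCAR and a CYP2B6-2.2kb reporter. Incubation medium contains 0.75 uM PK11195 (final).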

[4] = qHTS assay to identify small molecule antagonists of the constitutive androstane receptor (CAR) signaling pathway - cell viability counter screen (AID 1224837); further: nearly all actives have a fitted effect of over 45% in size
Procedure, shortened: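 To flag cytotoxic false antagonists, HepG2 hCAR/CYP2B6-2.2kb cells were treated 23 hr with 15-concentration compound series and 50 nM CITCO at 37 C/5% CO2; CellTiter-Fluor fluorescence was the measured end point.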

[5] = target: Nuclear receptor subfamily 1 group I member 3 (Homo sapiens) (UniProt Q14994); assay: qHTS assay to identify small molecule antagonists of the constitutive androstane receptor (CAR) signaling pathway (AID 1224838);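 further: HepG2 cells stably expressing hCAR with CYP2B6 luciferase reporter stimulated by CITCO; nearly all actives have a fitted effect of over 40% in size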
Sequence of Nuclear receptor subfamily 1 group I member 3 (Homo sapiens) (Q14994 whole entry, looked up): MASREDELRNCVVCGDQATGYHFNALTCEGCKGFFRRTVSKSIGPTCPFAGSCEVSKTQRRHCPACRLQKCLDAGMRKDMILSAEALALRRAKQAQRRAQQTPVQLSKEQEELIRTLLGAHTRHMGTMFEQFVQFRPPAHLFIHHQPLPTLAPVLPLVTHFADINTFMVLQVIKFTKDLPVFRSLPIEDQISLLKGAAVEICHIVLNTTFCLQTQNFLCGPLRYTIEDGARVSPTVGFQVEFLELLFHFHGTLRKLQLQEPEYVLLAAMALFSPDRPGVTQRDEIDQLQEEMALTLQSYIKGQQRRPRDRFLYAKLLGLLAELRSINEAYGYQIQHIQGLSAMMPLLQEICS
Procedure, shortened: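 Human hepatoma HepG2 cells expressing hCAR and a CYP2B6 promoter (2.2 kb) luciferase construct; compound titration (15 points) with 50 nM CITCO final, 24 h at 37 C/5% CO2; luminescence via ONE-Glo after 30 min at room temperature.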

[6] = target: Nuclear receptor subfamily 1 group I member 3 (Homo sapiens) (UniProt Q14994); assay: qHTS assay to identify small molecule agonists of the constitutive androstane receptor (CAR) signaling pathway (AID 1224839); further: nearly all actives have a fitted effect of over 15% in size; further: potency means the concentration at half of the fitted maximal effect;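 on activation: HepG2 cells stably carrying human CAR and a CYP2B6 luciferase reporter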
Procedure, shortened: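 Stable hCAR/CYP2B6-2.2kb HepG2 line in DMEM with 10% FBS; compounds (15 concentrations) and 0.75 uM PK11195 final, 24 h at 37 C/5% CO2, then ONE-Glo luminescence after 30 min.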

[7] = qHTS assay to identify small molecule antagonists of the estrogen related receptor signaling pathway with the pleiotropic PPARgamma coactivator (PGC) from Tox21 10K library - cell viability counter screen (AID 1224840; active means well fitted cell-killing curve with a large enough effect in the repeat runs, not every such curve was filed as active; further: nearly all actives have a fitted effect of over 40% in size)
Procedure, shortened: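 Seeded PGC/ERR cells (2,000/well, 6 h, 37 C/5% CO2) get compound by pin tool; 17.5 h incubation at 37 C; CellTiter-Fluor added, 30 min, fluorescence measured.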

[8] = target: Thyrotropin receptor (Homo sapiens) (UniProt P16473); assay: qHTS assay to identify small molecule agonists of the thyroid stimulating hormone receptor (TSHR) signaling pathway (AID 1224843; calls by dose curve; further: nearly all actives have a fitted effect of over 45% in size)
Sequence of Thyrotropin receptor (Homo sapiens) (P16473 whole entry, looked up): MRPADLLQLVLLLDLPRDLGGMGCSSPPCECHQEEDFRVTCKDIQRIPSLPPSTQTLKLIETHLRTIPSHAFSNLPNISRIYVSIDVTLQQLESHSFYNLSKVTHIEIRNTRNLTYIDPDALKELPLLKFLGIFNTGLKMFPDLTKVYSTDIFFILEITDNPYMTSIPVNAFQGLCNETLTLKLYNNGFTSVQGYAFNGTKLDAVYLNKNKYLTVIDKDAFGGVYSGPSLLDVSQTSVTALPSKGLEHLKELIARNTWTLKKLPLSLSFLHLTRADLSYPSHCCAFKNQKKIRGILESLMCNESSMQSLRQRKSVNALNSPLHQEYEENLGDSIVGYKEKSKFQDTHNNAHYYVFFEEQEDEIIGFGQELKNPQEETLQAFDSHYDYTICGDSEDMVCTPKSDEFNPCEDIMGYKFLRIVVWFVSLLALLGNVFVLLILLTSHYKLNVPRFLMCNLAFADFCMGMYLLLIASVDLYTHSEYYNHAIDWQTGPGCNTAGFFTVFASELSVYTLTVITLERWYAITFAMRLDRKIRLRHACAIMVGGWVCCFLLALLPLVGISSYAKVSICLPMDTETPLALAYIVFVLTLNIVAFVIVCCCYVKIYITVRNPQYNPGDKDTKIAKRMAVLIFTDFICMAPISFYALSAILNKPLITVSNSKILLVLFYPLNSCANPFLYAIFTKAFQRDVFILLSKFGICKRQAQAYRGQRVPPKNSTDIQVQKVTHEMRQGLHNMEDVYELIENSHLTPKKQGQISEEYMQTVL
Procedure, shortened: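 A cell-based cAMP HTRF format was run in TSHR-transfected HEK293 cells, 800 per well. Treatment: 30 min, room temperature. Detection: 1 h with labelled cAMP and anti-cAMP cryptate. Concentration-response over 15 points, three replicates.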

[9] = qHTS assay to identify small molecule agonists of the hypoxia (HIF-1) signaling pathway - cell viability counter screen (AID 1224844; calls by dose curve; further: nearly all actives have a fitted effect of over 50% in size)
Procedure, shortened: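 HRE-bla ME-180; 0.5% dFBS; cpd 17 h, 37C, 5% CO2; CellTiter-Glo lum., 30 min RT, post-FRET read, same wells.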

[10] = qHTS assay to identify small molecule agonists of H2AX (AID 1224845; active means well fitted activation curve with a large enough effect in the signal ratio in the repeat runs, not every such curve was filed as active; the % refers to the signal ratio)
Procedure, shortened: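 Phospho-H2AX Ser139 measured by HTRF (ex 320 nm; em 665 and 620 nm) after 24 hr antibody incubation. Compounds, 15 concentrations, 0.76% DMSO, were applied to CHO-K1 cells for 3hr at 37C before lysis.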

[11] = qHTS assay to identify small molecule agonists of H2AX - cell viability counter screen (AID 1224847; calls by dose curve; further: top concentration of the series differs between compounds; nearly all actives have a fitted effect of over 30% in size)
Procedure, shortened: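 Viability of CHO-K1 (wild type) cells after 3 hr compound exposure was measured by CellTiter-Glo luminescence.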

[12] = qHTS RealTime-Glo MT Cell Viability Assay in HepG2 cells - 24 hour (AID 1224867); further: nearly all actives have a fitted effect of over 50% in size
Procedure, shortened: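 Real-time, nonlytic viability: 600 HepG2 cells/well mixed with NanoLuc enzyme plus prosubstrate; 5 h settle, compound (DMSO) added by pintool; luminescence monitored over 40 h at 37 C.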

[13] = qHTS RealTime-Glo MT Cell Viability Assay in HEK293 cells - 32 hour (AID 1224868); further: top concentration of the series differs between compounds; nearly all actives have a fitted effect of over 50% in size
Procedure, shortened: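 Cells + reagent dispensed (600 cells/well, HEK293) → 5 h at 37 C/5% CO2 → 23 nL compound in DMSO pinned → 40 h at 37 C → luminescence read at 0, 8, 16, 24, 32, 40 h.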

[14] = A CellTox Green Cytotoxicity Assay to monitor cytotoxicity in HEK293 cells - 0 hour (AID 1224869); further: nearly all actives have a fitted effect of over 50% in size
Procedure, shortened: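 Tox21 screen in HEK293: membrane-impermeant cyanine dye fluoresces on binding dead-cell DNA; compound pinned 5 h post-seeding, plates held at 37 C, signal read repeatedly through 40 h.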

[15] = qHTS RealTime-Glo MT Cell Viability Assay in HepG2 cells - 40 hour (AID 1224870); further: nearly all actives have a fitted effect of over 50% in size
Procedure, shortened: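 Real-time viability: cells seeded at 600 per well together with NanoLuc and cell-permeant prosubstrate, compounds added after 5 h incubation. Luminescence tracked at 0, 8, 16, 24, 32 and 40 h of exposure.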

[16] = qHTS assay to identify small molecule agonists of the hypoxia (HIF-1) signaling pathway (AID 1224846; active means well fitted activation curve with a large enough effect in the signal ratio in the repeat runs, not every such curve was filed as active; the % refers to the signal ratio)
Procedure, shortened: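 Reporter induction in HRE-bla ME-180 cells is taken as agonism: cells sit 5 hrs after plating, receive compounds or DMSO only, incubate 17 hrs at 37C under 5% CO2, and are loaded with CCF4-AM for beta-lactamase FRET measurement.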

[17] = qHTS assay to identify small molecule antagonists of the estrogen related receptor signaling pathway with the pleiotropic PPARgamma coactivator (PGC) from Tox21 10K library (AID 1224841; call rule not given here)
Procedure, shortened: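 Test chemicals dissolved in DMSO were applied to pre-incubated (6 h) PGC/ERR cells at 2,000 cells/well for an 18 h, 37 C treatment; reporter luminescence was then read using One-Glo.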

[18] = qHTS assay to identify small molecule agonists of the estrogen related receptor signaling pathway with the pleiotropic PPARgamma coactivator (PGC) from Tox21 10K library (AID 1224842); further: potency means the concentration at half of the fitted maximal effect; nearly all actives have a fitted effect of over 15% in size
Procedure, shortened: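 Luminescence from One-Glo (30 min, room temperature) measured after PGC/ERR cells had 18 h at 37 C with pinned compound (23 nL in DMSO). Cells had been seeded at 2,000 per well and pre-incubated 6 h.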

[19] = qHTS assay to identify small molecule agonists of the estrogen related receptor (ERR) signaling pathway from Tox21 library (AID 1224849; calls by dose curve; further: nearly all actives have a fitted effect of over 15% in size); settings: ERR reporter cell line, ONE-Glo luciferase, 18 h; at 92.4 µM (top of the series) unless noted
Procedure, shortened: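 Tox21 compounds tested for ERR agonism in an NTP reporter cell line: 18 h treatment at 37 C, then ONE-Glo luminescence.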

CCC(C(=O)OCCN(CC)CC)c1ccccc1 (centres undefined)
Potency [1]: inactive | Potency [2]: inactive | Potency [3]: inactive | Potency [4]: inactive | Potency [5]: inactive | Potency [6]: inactive | Potency [7]: inactive | Potency [8]: inactive | Potency [9]: inactive | Potency [10]: inactive | Potency [11]: inactive | Potency [12]: inactive | Potency [13]: inactive | Potency [14]: inactive | Potency [15]: inactive

O=C(O)c1c(O)c(-c2ccccc2)nc2ccccc12
Potency [1]: inactive | Potency [2]: 34.7 µM (active) | Potency [3]: inactive | Potency [4]: inactive | Potency [5]: inactive | Potency [7]: inactive | Potency [8]: inactive | Potency [10]: inactive | outcome [16]: inactive | Potency [11]: inactive | Potency [12]: inactive | Potency [13]: inactive | Potency [14]: inactive | Potency [15]: inactive

CC(C)C(OC(=O)c1ccccc1)C(C)(C)COC(=O)c1ccccc1 (centres undefined)
Potency [1]: inactive | Potency [2]: inactive | Potency [3]: inactive | Potency [4]: inactive | Potency [5]: inactive | Potency [7]: inactive | Potency [9]: inactive | Potency [10]: inactive | outcome [16]: inactive | Potency [12]: inactive | Potency [15]: inactive

O=C(Nc1ccccc1)Nc1ccccc1
Potency [1]: inactive | Potency [2]: 6.36 µM (active) | Potency [3]: inactive | Potency [4]: inactive | Potency [6]: 4.88 µM (active) | Potency [7]: inactive | Potency [17]: inactive | Potency [18]: 10.9 µM (active) | Potency [9]: inactive | Potency [10]: inactive | outcome [16]: inactive | activity change, positive = activation [19]: 28.3% (active) | Potency [12]: inactive | Potency [15]: inactive
